# Measurements taken from PubChem BioAssay AID504467 (National Center for Advancing Translational Sciences (NCATS), 2011).
# About 7,700 (2.3%) of roughly 330,000 compounds were called active. About 26% were inconclusive and are not listed. The call rests on the fitted dose curve; in most records, active means well fitted inhibition curve with a large enough effect; inconclusive means small, poorly fitted or top-dose-only effect, or effect the other way; inactive means flat fitted curve, though single readings scatter. Shown is part of a subset that was picked to be rich in actives. Entries that show only a call come without a potency.
# Assay: qHTS screen for small molecules that inhibit ELG1-dependent DNA repair in human embryonic kidney (HEK293T) cells expressing luciferase-tagged ELG1; further: nearly all actives have a fitted effect of over 55% in size
# Settings: HEK293T ELG1-luciferase reporter, luminescence, 16 h, DNA damage induced by 5-fluorouridine; series mostly up to 46.1 µM
# Source text: NIH Molecular Libraries Probe Production Network [MLPCN] NIH Chemical Genomics Center [NCGC] MLPCN Grant: 1 R03 MH092164-01 Assay Provider: Kyungjae Myung, NHGRI, NIH Keywords: MLPCN, qHTS, NCGC, genotoxicity, cancer Assay Overview: Cancer cells divide rapidly compared to normal cells in the body. During cell division, cancer cells need to duplicate their genome by DNA replication. The failure of genome duplication leads to cancer cells' death. Therefore, inhibitors of DNA replication could specifically kill cancer cells. Based on this concept, many chemotherapeutic agents were developed and have been used to treat cancer patients. However, there are a limited number of agents available in the clinical setting, and some of those that do exist have low efficacy and severe side effects. Therefore, if we can find the compounds that effectively block DNA replication either by directly damaging DNA or by inhibiting other cellular mechanisms, the options for cancer treatment will be broadened. With this in mind, we developed a quantitative high-throughput ELG1-luciferase reporter gene assay. Small molecules that specifically block ELG1 function in response to DNA damage can be identified by monitoring the suppression of luciferase activity. Since ELG1 defines a pathway for repairing DNA damage, agents blocking ELG1 function can be used to sensitize cancer cells to chemotherapeutic agents whose mechanism of action involves the induction of DNA damage.
# Assay Protocol Summary: For genotoxicity screening, 2,000 cells in 4 uL/well were dispensed into white, solid-bottom 1536-well plates using a solenoid-based dispenser. Following transfer of 1 uL 5-Fluorouridine and 23 nL compound or DMSO vehicle by a pin tool, the plates were incubated 16 hr at 37 °C and 5% CO2. 5 ul ONE-Glo (Promega) was then added to each plate and following a 30 min incubation at room temperature, luciferase activity was quantified on a ViewLux CCD-based plate reader.
# Potency means the concentration at half of the fitted maximal effect.
row,Compound,Potency
1,COc1cc(NC(=O)C2=CC(c3ccc(C)cc3)=NS(=O)(=O)N2C)cc(OC)c1OC,13 µM (active)
2,O=c1oc2ccccc2c(NC2CCCCC2)c1NS(=O)(=O)c1ccc(Cl)cc1,inactive
3,Cc1ccc(Oc2nc(-c3ccccn3)nc3ccccc23)cc1,18.3 µM (active)
4,Cc1ccc(C)c(-c2nnc(NC(=O)CS(=O)(=O)c3ccccc3)o2)c1,inactive
5,CN=C(Nc1cccc(S(=O)(=O)N2CCOCC2)c1)c1ccccc1,inactive
6,O=[N+]([O-])c1cc(Br)c(O)c(/C=N/Nc2nc3ccccc3s2)c1,4.11 µM (active)
7,CCCN(CCC)CCNC(=O)c1cc2c(C)nc3ccccc3c2o1,inactive
8,NS(=O)(=O)c1ccc(NC(=O)COC(=O)c2ccc(Cl)nc2)cc1,inactive
9,CN(C)CCCN(C(=O)c1ccc(S(=O)(=O)N2CCCc3ccccc32)cc1)c1nc2ccc(F)cc2s1,inactive
10,O=C(Nc1ccccc1F)c1ccc(S(=O)(=O)N2CCCCCC2)cc1,inactive
11,O=C(COC(=O)c1ccccn1)NNC(=O)c1ccc(Br)cc1,inactive
12,COc1ccc(S(=O)(=O)NCC(=O)NC2CC2)cc1OC,inactive
13,C=CCn1c(SCC(=O)NCc2ccccc2)nnc1-c1cc(Br)ccc1O,13 µM (active)
14,CC1(C)Oc2ccc3ccc(=O)oc3c2/C(=N/O)C1=O,inactive
15,CCOC(=O)N1CCN(C(=O)c2ccc(S(=O)(=O)Nc3cccc(C(F)(F)F)c3)cc2)CC1,inactive
16,COc1ccc(/C(C)=N/Nc2cc(C(F)(F)F)ccc2Cl)c(OC)c1,inactive
17,O=C(COC(=O)c1ccc([N+](=O)[O-])o1)NC12CC3CC(CC(C3)C1)C2,inactive
18,CN1/C(=C\C(=O)c2cccnc2Cl)C(C)(C)c2ccccc21,inactive
19,O=C(CSc1ncn[nH]1)Nc1ccc(Br)cc1Br,inactive
20,CCC(=O)Nc1ccc(S(=O)(=O)NCC2CCCO2)cc1 (stereo not given),inactive
21,O=C(CCCN1C(=O)c2cccc3cccc(c23)C1=O)N1CCN(Cc2ccc3c(c2)OCO3)CC1,2.31 µM (active)
22,CCCN(C(=O)c1nc2nccc(C)n2n1)c1c(N)n(Cc2ccccc2)c(=O)[nH]c1=O,inactive
23,O=C(NCCCO)c1cc2c([nH]c3ccccc32)c(-c2ccc(F)cc2)n1,18.3 µM (active)
24,O=C(CCN1C(=O)[C@@H]2Cc3ccccc3CN2C1=O)NCCc1ccccc1,inactive
25,O=S(=O)(Nc1cccc(-n2cnnn2)c1)c1cnc(Cl)c(Cl)c1,inactive
